# Data from PubChem BioAssay.
# Calls of active or inactive are those of the source.
# Molecular target: Homeobox protein Hox-A13 (Mus musculus) (UniProt Q62424)
# Test: disruptors of Hoxa13 oligonucleotide interaction – biochemical, fluorescence polarization, labeled oligonucleotide, primary screen (AID 1185)
# Details: Hoxa13:DNA binding, 15 min, higher = more signal, called active from +8 up or from −8 down
# Homeobox protein Hox-A13 (Mus musculus), sequence (Q62424 whole entry, looked up): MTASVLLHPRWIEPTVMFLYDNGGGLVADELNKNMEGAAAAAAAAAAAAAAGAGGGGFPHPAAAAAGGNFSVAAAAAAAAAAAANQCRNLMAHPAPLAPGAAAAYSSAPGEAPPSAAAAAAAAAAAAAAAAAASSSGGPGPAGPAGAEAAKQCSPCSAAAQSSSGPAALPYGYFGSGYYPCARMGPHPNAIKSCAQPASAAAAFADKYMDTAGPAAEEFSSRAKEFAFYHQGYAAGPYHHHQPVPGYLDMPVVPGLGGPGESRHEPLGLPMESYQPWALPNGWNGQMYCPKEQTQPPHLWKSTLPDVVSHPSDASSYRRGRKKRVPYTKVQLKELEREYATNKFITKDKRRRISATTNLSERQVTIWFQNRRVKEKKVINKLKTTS
row,Structure (SMILES),z-score
1,CCC1=NOC(CCC2CC(OC(=O)NCc3cccc4c3OCO4)CC3(CCCC(COC(=O)NCCc4ccccc4OC)O3)O2)C1 (stereo not given),-6.1 (inactive)
2,CC(C)=CCCC(C)=CCON=C1C[C@@H](O)[C@@H](O)[C@@H]2[C@@H]3C(=O)N(C[C@@H]4CCCO4)C(=O)[C@@H]3CC[C@H]12,-3.8 (inactive)
3,CC(CCN1CCc2nc(-c3ccccc3)c(-c3ccccc3)cc2C1)=NOC[C@@H](O)COCc1ccco1,-5.11 (inactive)
4,COC(=O)[C@@H]1CC[C@H](C)[C@@H](c2ccc(C)cc2)N1C(=O)c1ccc(C=NOC[C@@H](C)[C@H](OCc2ccccc2)C(C)C)cc1,-4.87 (inactive)
5,COc1ccc(O[C@H]2C=C[C@@H](c3ccccc3)O[C@@H]2COC(=O)CCC(C)=NOC[C@@H](O)[C@H]2O[C@@H]3OC(C)(C)O[C@@H]3[C@H]2O)cc1,-5.83 (inactive)
6,COc1ccc(COC(=O)NN=C2C[C@@H](O)[C@@H](O)[C@@H]3[C@@H]4C(=O)N(c5cccc(Oc6ccccc6)c5)C(=O)[C@@H]4CC[C@@H]23)cc1,-4.69 (inactive)
7,C#CCCCON=C1C[C@@H](O)[C@@H](O)[C@@H]2[C@@H]3C(=O)N(C(C)(C)C)C(=O)[C@@H]3CC[C@@H]12,-3.44 (inactive)
8,C#CCCCON=C1[C@H]2CCn3c(=O)n(-c4ccccc4)c(=O)n3[C@H]2[C@H](O)[C@@H]2O[C@H]12,0.241 (inactive)
9,CCOC(=O)C1=NO[C@@]2(C=C(Br)C3(OCCCO3)[C@H]3O[C@H]32)C1,0.14 (inactive)
10,Cc1ccc(S(=O)(=O)N[C@H]2COC(=O)CC=C[C@H](C)[C@@H](NS(=O)(=O)c3ccc(C)cc3)COC(=O)CC=C[C@@H]2C)cc1,-0.449 (inactive)
11,C[C@H](ON=C1[C@H]2CCn3c(=O)n(-c4ccccc4)c(=O)n3[C@H]2[C@H](O)[C@@H]2O[C@H]12)c1cn([C@H](CO)Cc2ccccc2)nn1,-3.02 (inactive)
12,CCOC(=O)[C@H](CC(C)C)NC(=O)CCC1CC(OC(=O)NCCc2ccc(F)cc2)CC2(CCCC(COC(=O)NCC(c3ccccc3)c3ccccc3)O2)O1 (stereo not given in full),-6.92 (inactive)
13,C=CC[C@@H]1C=C[C@H](ON=C(C)CCC(=O)OC[C@H]2O[C@H](c3ccccc3)C=C[C@@H]2Oc2ccc(OC)cc2)[C@@H](CO)O1,-5.41 (inactive)
14,COC(=O)[C@H]1[C@@H](O)[C@@]2(O)c3ccccc3O[C@@]2(c2ccccc2)[C@@H]1c1ccccc1,-1.51 (inactive)
15,C#CCCCON=C1C[C@@H](O)[C@@H](O)[C@@H]2[C@@H]3C(=O)N(C(C)(C)C)C(=O)[C@@H]3CC[C@H]12,0.436 (inactive)
16,O=C1CCCC=C1C(O)CCCCBr (stereo not given),-5.96 (inactive)
17,COC(=O)[C@@H]1CC[C@H](C)[C@@H](c2ccc(C)cc2)N1C(=O)c1ccc(C=NOCC[C@@H]2C=C[C@H](OC(C)=O)[C@@H](COC(C)=O)O2)cc1,-5.26 (inactive)
18,CCN1C(=O)[C@@H]2[C@H]3C(=CC[C@@H]2C1=O)C1(OCCCO1)[C@H]1O[C@H]1[C@H]3O,-10.9 (active)
19,COC(=O)CC=C[C@@H](C)[C@@H](C=NOC[C@@H](O)[C@H]1O[C@@H]2OC(C)(C)O[C@@H]2[C@H]1O)NS(=O)(=O)c1ccc(C)cc1,0.413 (inactive)
20,C[C@@H](c1ccccc1)N1C(=O)[C@H]2[C@H]3[C@H](O)[C@H](O)CC(=NOCc4ccccc4)[C@H]3CC[C@H]2C1=O,0.0197 (inactive)
21,O=C1OCCC=C1C(O)CCc1ccccc1 (stereo not given),-0.295 (inactive)
22,CCOC(=O)C1=NO[C@]2(C=C(Br)C3(OCCCO3)[C@H]3O[C@H]32)C1,0.136 (inactive)
23,COC(=O)C=CCCc1coc(C=CCNC(=O)OC)n1,-2.9 (inactive)
24,CC(C)=CCCC(C)=CCON=C1C[C@@H](O)[C@@H](O)[C@@H]2[C@@H]3C(=O)N(Cc4ccccc4)C(=O)[C@@H]3CC[C@@H]12,-0.241 (inactive)
25,CO[C@H](C1CCCCC1)[C@H](C)C=CCC(=O)OCCCc1ccccc1,1.25 (inactive)
